The sample as a whole holds a higher share of hits than the screen did.
NOMO-1 viab = STK33 inhibitor candidate reducing NOMO-1 cell viability; AID 2330; inhibition, % (concentration not given with the values); actives 7.5% (n = 37,000); NOMO-1 AML viability, CellTiter-Glo luminescence, 72 h; in the data active = inhibition above about 80%; inconclusive = no clear call, values can overlap the other calls
PD-1 reversal = reversal of PD-1 mediated T-cell inhibition; primary human CD4 T cells, PD-L1 beads, CellTiter-Glo 96 h; activation, % (concentration not given with the values); AID 2316; 29,000 tested, under 10 active; call rule not given here;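 also: 0% = median vehicle wells and 100% = positive control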
STK33 kin inh = human STK33 kinase inhibition; Q9BYT3; ADP-Glo luminescence, MBP substrate; inhibition, % at 12.5 µM; actives 0.44% (n = 27,000); AID 2322; in the data active = inhibition above about 20%; inconclusive = no clear call, values can overlap the other calls
Target sequence (Q9BYT3 whole entry, looked up): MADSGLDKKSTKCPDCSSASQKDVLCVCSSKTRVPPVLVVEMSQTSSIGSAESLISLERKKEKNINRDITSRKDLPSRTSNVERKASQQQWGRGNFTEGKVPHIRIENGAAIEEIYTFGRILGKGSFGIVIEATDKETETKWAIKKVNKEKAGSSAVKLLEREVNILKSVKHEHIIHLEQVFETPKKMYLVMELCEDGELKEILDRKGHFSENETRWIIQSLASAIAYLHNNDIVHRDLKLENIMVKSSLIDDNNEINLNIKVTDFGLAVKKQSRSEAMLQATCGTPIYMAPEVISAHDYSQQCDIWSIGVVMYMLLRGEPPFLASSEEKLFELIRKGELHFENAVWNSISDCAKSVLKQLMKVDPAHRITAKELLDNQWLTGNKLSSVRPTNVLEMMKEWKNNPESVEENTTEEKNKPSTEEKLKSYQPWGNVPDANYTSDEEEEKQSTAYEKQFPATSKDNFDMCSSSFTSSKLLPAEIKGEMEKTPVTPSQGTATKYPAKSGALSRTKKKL
An asterisk follows results filed as active.

For C[C@@H]1CN([C@@H](C)CO)C(=O)c2cccc(NS(=O)(=O)c3ccc(Cl)cc3)c2O[C@H]1CN(C)C(=O)Nc1ccc(F)cc1 the results were NOMO-1 viab 9 and PD-1 reversal 0.
`C[C@@H]1CN([C@@H](C)CO)C(=O)c2cc(NC(=O)Cc3ccccc3)ccc2O[C@H]1CN(C)Cc1ccncc1` gave NOMO-1 viab 7 and PD-1 reversal -1.
Screening C=C1C(=O)O[C@H]2[C@H]1[C@@H](OC(=O)C(C)(O)CCl)C(OC(C)=O)/C(C(=O)OC)=C\CC[C@@]1(C)O[C@H]21 (stereo not given in full) returned NOMO-1 viab 109*, PD-1 reversal -12 and STK33 kin inh 0.
`CC1=CCC[C@@H]2[C@](CCc3ccoc3)(C(=O)O)[C@H](C)CC[C@@]12C` gave NOMO-1 viab 26, PD-1 reversal -1 and STK33 kin inh -4.
For COc1ccc(C(=O)CC2(O)C(=O)N(Cc3ccccc3Cl)c3ccc(Cl)cc32)cc1OC (stereo not given) the results were NOMO-1 viab 90*, PD-1 reversal -2 and STK33 kin inh 2.
Screening C[C@H](CO)N1C[C@H](C)[C@@H](CN(C)C(=O)Nc2ccc(C(F)(F)F)cc2)Oc2ccc(NC(=O)Nc3ccc(C(F)(F)F)cc3)cc2C1=O returned NOMO-1 viab 104*, PD-1 reversal -6 and STK33 kin inh 0.
Screening O=C(CSc1nnc(-c2ccccc2)n1-c1ccccc1)N1CCOCC1 returned NOMO-1 viab 28, PD-1 reversal 2 and STK33 kin inh 2.
`COc1ccc(NC(=O)Nc2ccc3c(c2)C(=O)N([C@@H](C)CO)C[C@@H](C)[C@H](CN(C)Cc2ccc(-c4ccccc4)cc2)O3)cc1` gave NOMO-1 viab 97*, PD-1 reversal -2 and STK33 kin inh 0.
COc1ccc(CN(C)C[C@H]2OCCCC[C@@H](C)Oc3ccc(NC(=O)Nc4ccc(OC)cc4)cc3C(=O)N([C@H](C)CO)C[C@@H]2C)cc1 was read as NOMO-1 viab 8, PD-1 reversal -1 and STK33 kin inh -3.
NC(=O)CN1C(=O)C(O)(CC(=O)c2ccc(Cl)s2)c2ccccc21 (stereo not given) was read as NOMO-1 viab 19 and STK33 kin inh -4.
`COc1ccc(S(=O)(=O)Nc2ccc3c(c2)C(=O)N([C@@H](C)CO)C[C@@H](C)[C@@H](CN(C)Cc2ccc(C(F)(F)F)cc2)O3)cc1` gave NOMO-1 viab 115* and PD-1 reversal 1.
For C[C@@H]1CN([C@@H](C)CO)C(=O)c2cccc(NC(=O)CCCCCC(=O)Nc3ccccc3N)c2O[C@@H]1CN(C)C(=O)Nc1ccc2c(c1)OCO2 the results were NOMO-1 viab 31 and PD-1 reversal -1.
`CCOc1ccc2nc(SCC(=O)Nc3ccc(Cl)cc3)[nH]c2c1` gave NOMO-1 viab 39, PD-1 reversal -6 and STK33 kin inh -7.
`C[C@@H]1CN([C@H](C)CO)C(=O)c2cccc(NC(=O)CCCCCC(=O)Nc3ccccc3N)c2O[C@H]1CN(C)Cc1ccncc1` gave NOMO-1 viab 8 and PD-1 reversal 2.
`COc1ccc(CN(C)C[C@H]2Oc3ccc(NC(=O)Nc4cccc5ccccc45)cc3C(=O)N([C@H](C)CO)C[C@@H]2C)cc1` gave NOMO-1 viab 24 and PD-1 reversal -1.
Screening C[C@@H]1CN([C@@H](C)CO)C(=O)c2cccc(NC(=O)Nc3ccc4c(c3)OCO4)c2O[C@@H]1CN(C)Cc1ccc(-c2ccccc2)cc1 returned NOMO-1 viab 116* and PD-1 reversal -5.
`COc1ccc(NC(=O)CN(C)S(=O)(=O)c2cc(Cl)ccc2Cl)cc1Cl` gave NOMO-1 viab 25, PD-1 reversal 1 and STK33 kin inh -6.
Screening C=C1C(=O)O[C@H]2[C@H]1[C@@H](OC(=O)/C(C)=C/C)C(OC(C)=O)/C(C(=O)OC)=C\CC[C@@]1(C)O[C@H]21 (stereo not given in full) returned NOMO-1 viab 119*, PD-1 reversal -12 and STK33 kin inh -2.
`COc1c(O)c(O)cc2ccc3cccc(O)c3c12` gave NOMO-1 viab 50, PD-1 reversal 0 and STK33 kin inh -6.
`C[C@H]1CN([C@@H](C)CO)C(=O)c2cccc(NS(=O)(=O)c3cn(C)cn3)c2O[C@H]1CN(C)Cc1ccccc1` gave NOMO-1 viab -17.
Screening COc1ccc(S(=O)(=O)N(C)C[C@H]2Oc3ccc(NC(=O)c4ccncc4)cc3C(=O)N([C@@H](C)CO)C[C@@H]2C)cc1 returned NOMO-1 viab -19, PD-1 reversal 0 and STK33 kin inh -1.
For C[C@H](CO)N1C[C@H](C)[C@H](CN(C)Cc2ccc(-c3ccccc3)cc2)Oc2c(NC(=O)c3ccc(-c4nccs4)cc3)cccc2C1=O the results were NOMO-1 viab 88* and PD-1 reversal 0.
Screening Cc1noc(C)c1S(=O)(=O)Nc1ccc2c(c1)CC(=O)N([C@@H](C)CO)C[C@H](C)[C@@H](CN(C)Cc1ccc(C(F)(F)F)cc1)O2 returned NOMO-1 viab 65 and STK33 kin inh 6.
`COc1ccc(C(=O)C(C)Oc2ccc(NC(=O)c3cccc(OC)c3)cc2)cc1` (stereo not given) gave NOMO-1 viab 125*, PD-1 reversal -5 and STK33 kin inh 7.
c1ccc(C(c2ccccc2)N2CCN(CCCc3c[nH]c4ccccc34)CC2)cc1 was read as NOMO-1 viab 116* and PD-1 reversal -1.
Screening C[C@@H]1CN([C@H](C)CO)C(=O)c2cccc(NC(=O)C3CC3)c2O[C@@H]1CN(C)C(=O)Nc1cccc2ccccc12 returned NOMO-1 viab 2 and PD-1 reversal -1.
COc1c(O)cc(-c2oc3cc(O)cc(O)c3c(=O)c2O[C@@H]2O[C@@H](C)[C@H](OC(C)=O)[C@@H](O)[C@H]2O)cc1O was read as NOMO-1 viab 22, PD-1 reversal 0 and STK33 kin inh 2.
Screening COc1ccc(CN(C)C[C@@H]2Oc3ccc(NS(=O)(=O)c4ccc(OC)cc4)cc3C(=O)N([C@@H](C)CO)C[C@H]2C)cc1 returned NOMO-1 viab 15 and PD-1 reversal 0.
`COc1ccc(CNc2nc(-c3ccc(Cl)cc3)nn2C(=O)c2ccco2)cc1` gave NOMO-1 viab 7, PD-1 reversal 1 and STK33 kin inh 3.
`C[C@@H]1CN([C@H](C)CO)C(=O)c2cccc(NC(=O)C3CCOCC3)c2O[C@@H]1CN(C)Cc1ccc(C(=O)O)cc1` gave NOMO-1 viab 5.
Cc1noc(C)c1C(=O)NCc1ccccn1 was read as NOMO-1 viab -10 and STK33 kin inh -2.
`C[C@@H]1CN([C@H](C)CO)C(=O)Cc2cc(NC(=O)Cc3cn(C)c4ccccc34)ccc2O[C@H]1CN(C)Cc1ccc(C(F)(F)F)cc1` gave NOMO-1 viab 133*, PD-1 reversal -4 and STK33 kin inh 7.
Screening O=C(CSc1nnc2scc(-c3ccccc3)n12)c1ccc2c(c1)OCCO2 returned NOMO-1 viab -3, PD-1 reversal 2 and STK33 kin inh -1.
For C[C@@H]1CN([C@H](C)CO)C(=O)c2cc(NS(=O)(=O)c3ccc(Cl)cc3)ccc2O[C@H]1CN(C)CC1CCCCC1 the results were NOMO-1 viab 38 and PD-1 reversal 1.

Assay outcomes from PubChem BioAssay.
